About 4,600 (1.3%) of roughly 360,000 compounds were called active.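 How the source made its calls: active means percent inhibition above its own plate's cutoff, namely the mean of that plate's compound wells plus 3 SD; inactive means the rest.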 Only a selection was taken, and actives are over-represented in it overall.
Biological target: Muscarinic acetylcholine receptor M1 (Homo sapiens) (UniProt P11229)
Assay: human M1 muscarinic receptor antagonists, primary screen, CHO-K1 cells, Fluo-8 calcium fluorescence, 1536-well (AID 588852);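 further: peak over basal fluorescence ratio during 140 s after agonist addition; 0% = ACh EC80 plus DMSO and 100% = DMSO alone without agonist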
Conditions: CHO-K1 hM1, Fluo-8 calcium fluorescence, ACh EC80 antagonist; at 3 µM; stronger effect = higher value

Chain of Muscarinic acetylcholine receptor M1 (Homo sapiens) (P11229 whole entry, looked up): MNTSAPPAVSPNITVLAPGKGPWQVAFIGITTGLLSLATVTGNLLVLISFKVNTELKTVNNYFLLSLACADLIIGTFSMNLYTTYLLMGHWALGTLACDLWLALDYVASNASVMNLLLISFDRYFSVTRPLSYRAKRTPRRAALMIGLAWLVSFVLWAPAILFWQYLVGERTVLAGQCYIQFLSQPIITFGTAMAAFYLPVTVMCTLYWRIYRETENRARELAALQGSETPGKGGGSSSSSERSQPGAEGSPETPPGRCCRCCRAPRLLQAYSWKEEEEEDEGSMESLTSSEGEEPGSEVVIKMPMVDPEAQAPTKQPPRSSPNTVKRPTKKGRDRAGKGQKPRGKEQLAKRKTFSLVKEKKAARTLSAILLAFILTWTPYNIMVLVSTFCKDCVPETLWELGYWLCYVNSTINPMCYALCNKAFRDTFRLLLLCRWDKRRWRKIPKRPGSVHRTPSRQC

Structure (SMILES)	inhibition
Cc1cc(OCC(=O)NC2CCN(C)CC2)ccc1[N+](=O)[O-]	-1.71% (inactive)
Cc1ccc(C)c(NC(=O)C(OC(=O)c2ccc(C)s2)c2ccccc2)c1 (stereo not drawn)	-2.69% (inactive)
OCCC1CN(Cc2ccc3nsnc3c2)CCN1C1CCCCC1 (stereo not drawn)	31.7% (active)
COc1cc(C(=S)NC2CCCCC2)ccc1O	99.6% (active)
CN(Cc1ccccc1)C(=O)CSc1nc2ccccc2[nH]1	-5.93% (inactive)
CN(C)Cc1ccc(F)cc1Sc1cc(Cl)ccc1Cl	91.5% (active)
O=C(NCCCn1ccnc1)c1cc2c(s1)CCCC2	-5.2% (inactive)
COc1ccc(C(=O)OCC(=O)c2ccc(C)c(S(=O)(=O)N3CCOCC3)c2)cc1OC	42% (active)
COc1ccc(CNC(=O)C(C)NCc2ccccc2Cl)cc1 (stereo not drawn)	1.81% (inactive)
Cc1nc(NC(=O)CCC(=O)O)sc1C(=O)N(C)C	2.74% (inactive)
COc1cccc(CNC(=O)CCC2CCCN(Cc3ccc(OC(F)F)cc3)C2)c1 (stereo not drawn)	20.6% (inactive)
CCOc1cc(/C=N/NC(=O)c2ccc(CSc3nncn3C)cc2)ccc1OCC(=O)N1CCOCC1	-1.07% (inactive)
Cc1ccc(C(=O)NCC(=O)OCc2nnc(-c3ccccc3)o2)cc1	-11.3% (inactive)
Cc1ccc(-c2c3c(=O)n(C)c(=O)n(C)c3cn2-c2ccccc2O)cc1	7.07% (inactive)
COc1ccc(C2CC(c3cccs3)=NN2C(=O)CSc2nncs2)cc1OC (stereo not drawn)	-3.74% (inactive)
COc1ccc(-c2cc(C(=O)N(C)Cc3ccccc3)c3ccccc3n2)cc1	41% (active)
CCCCN1C(=O)/C(=C/C=C2/C=Cc3ccccc3N2CC)SC1=S	-7.59% (inactive)
CCc1ccccc1OCC(=O)Nc1ccc(C)c(S(=O)(=O)N2CCCCCC2)c1	6.49% (inactive)
CCn1ccnc1CNC(=O)CC1C(=O)NCCN1CCCc1ccccc1 (stereo not drawn)	-10.2% (inactive)
CC(CCc1ccc(O)cc1)NCc1ccc(Cl)cc1Cl (stereo not drawn)	30.2% (active)

Structure (SMILES)	inhibition
CCc1nc2c(OCc3cccc(OC)c3)cccn2c1N(C)C(=O)C(C)C	5.18% (inactive)
C=C(C)C1CC=C(C)/C(=N/NC(=O)CCCNc2cccc(C)c2)C1 (stereo not drawn)	10% (inactive)
CCCCC[C@H]1CN(C2CCCCC2)C(=O)[C@@H]1CC(=O)NCc1ccc(OC)cc1	-1.3% (inactive)
COc1cc(C2OC(c3cc(OC)c(OC)c(OC)c3)C(C)C2C)cc(OC)c1OC (stereo not drawn)	0.63% (inactive)
COc1ccc(-c2cc(C(=O)N(C)CC(=O)Nc3ccccc3Cl)c3ccccc3n2)cc1OC	21% (active)
COC(C)(C)[C@]12CC(O)(C(C)C)ON1[C@H]1CCCCC1N2O (stereo partly drawn)	2.96% (inactive)
CCOC(=O)C1(CCOC)CCN(Cc2ccc(C(=O)OC)cc2)CC1	-9.07% (inactive)
Cc1ccc(-c2nc(C#N)c(NCCCn3ccnc3)o2)cc1	-17.5% (inactive)
CCc1ccc(CN(C)C(C)C(=O)Nc2ccc(S(=O)(=O)N3CCCC3)cc2)cc1 (stereo not drawn)	88.9% (active)
COc1ccc(NC(=O)c2cccc(Cl)c2)c[n+]1[O-]	-8.94% (inactive)
FC(F)(F)c1ccccc1Cc1c(-c2ccccc2)nc2c3ccccc3ccn12	-26% (inactive)
Cc1cccc(C)c1-n1nnnc1C(CCc1ccccc1)N1CCN(C/C=C/c2ccccc2)CC1 (stereo not drawn)	-27.1% (inactive)
CCOC(=O)C1CCN(Cc2nnc(-c3cccc(Br)c3)o2)CC1	35.9% (active)
CC(C)C[C@H]1CNC(=S)N1C[C@H]1CCCN1C[C@H](Cc1ccc(O)cc1)N1C[C@H](Cc2ccc(O)cc2)N(CC2CCCCC2)C1=S	1.57% (inactive)
Cc1cccc(C)c1NC(=O)c1ccc(CN2CCc3ccccc3C2)cc1	4.61% (inactive)
COC(=O)c1ccc(NC(=O)CSc2nnc(-c3ccncc3)n2C)cc1	-9.95% (inactive)
COc1ccc(NC(=O)C2(C)Cc3c(-c4cccc(NC(C)=O)c4)ccnc3O2)cc1 (stereo not drawn)	-7.09% (inactive)
CCN(CC)CCNC(=O)c1ccc(NC(=O)c2cc(-c3ccncc3)nc3ccccc23)cc1	45.5% (active)
O=C(NCCN1CCOCC1)c1ccc2c(c1)N(Cc1cccc(Cl)c1)C(=O)c1ccccc1S2(=O)=O	-3.27% (inactive)
C[n+]1cccc(C(=O)O)c1	-30.2% (inactive)

Structure (SMILES)	inhibition
COc1ccc(NC(=O)c2cc(-c3cc(OC)c(OC)c(OC)c3)nc3ccccc23)c(OC)c1	-10.6% (inactive)
Clc1cccc(Cc2c(-c3cccc(Cl)c3)nc3ccc(Cl)cn23)c1	-29.8% (inactive)
O=C1C=C(c2ccccc2)CCC1	6.35% (inactive)
O=C(O)C(c1cccs1)C1(O)CCCCC1 (stereo not drawn)	-1.29% (inactive)
CC(C)Oc1cc(F)ccc1-c1cc(C(=O)Nc2ccc(F)cc2)[nH]n1	5.41% (inactive)
O=C(CSc1nc2nccnc2c(=O)n1Cc1cccs1)Nc1ccccc1F	9.12% (inactive)
CN(Cc1cccnc1)C(=O)c1cc(COc2ccc3ncccc3c2)on1	50% (active)
CCCN(CCC)S(=O)(=O)c1cc2c(cc1Br)CCN2C(=O)CC	-3.69% (inactive)
CC1(C(=O)NS(=O)(=O)c2ccccc2)CCN1C(=O)Cc1ccc(-c2ccccc2)cc1 (stereo not drawn)	-13% (inactive)
Cc1nccn1-c1ccc(NC(=O)[C@H]2O[C@@H](n3cnc4c(N)ncnc43)[C@H](O)[C@@H]2O)cc1	-16.5% (inactive)
Cc1occc(=O)c1OCc1ccc(F)cc1	-6.78% (inactive)
COc1ccc(CC(N)c2csc(NC(=O)NC(c3ccccc3)c3ccccc3)n2)cc1 (stereo not drawn)	-1.87% (inactive)
CCN1/C(=C\c2ccc3ccccc3[n+]2CC)Sc2cc(C)ccc21	59% (active)
COCc1c(C(=O)N/N=C(\C)c2ccncc2)nnn1-c1nonc1N	-10.9% (inactive)
Cc1ccccc1C(OCCN(C)C)C1CCCCC1 (stereo not drawn)	99.8% (active)
NC(=O)C1(N2CCCC2)CCN(Cc2ccccc2)CC1	2.73% (inactive)
CCN(CC)CCn1c2c(c(SCC(=O)Nc3nc4ccccc4s3)nc1=O)CCCC2	42.1% (active)
CC(=O)N1c2ccc(S(=O)(=O)N3CCC(C(=O)N4CCN(c5ccccc5)CC4)CC3)cc2CC1C (stereo not drawn)	10.8% (inactive)

— PubChem BioAssay AID588852 (The Scripps Research Institute Molecular Screening Center, 2011)
